TDP1 cell noCPT: qHTS for Inhibitors of human tyrosyl-DNA phosphodiesterase 1 (TDP1): qHTS in cells in absence of CPT. hit rate 15% among 420,000. Potency, µM (highest dose often 46.2 µM), hits mostly inhibitors. DT40 Tdp1-/- hTDP1 cells, no CPT, ATP luminescence, 48 h; further: nearly all actives have a fitted effect of over 55% in size
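Chicken DT40 Tdp1-/- cells stably complemented with human TDP1 were seeded at 400 cells/well with DMSO in place of 20 nM camptothecin. After compound pinning, cells grew at least 48 hr at 37 °C; viability read by CellTiter-Glo luminescence.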
TDP1 cell CPT: qHTS for Inhibitors of human tyrosyl-DNA phosphodiesterase 1 (TDP1): qHTS in cells in presence of CPT | hit rate 12% among 420,000 | chicken DT40 Tdp1-/-;hTDP1 cells + 20 nM CPT, ATP luminescence, 48 h | Potency, µM (series often up to 46.2 µM), most hits filed as inhibitors | AID 686979, 2013; further: nearly all actives have a fitted effect of over 55% in size
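Cell growth measured by CellTiter-Glo luminescence after a minimum 48 h, 37 C compound exposure with 20 nM CPT in Tdp1-knockout DT40 cells stably expressing hTDP1, seeded 400/well; qHTS titration format.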
TGFb inhibitor: qHTS for Inhibitors of TGF-b | HepG2 CAGA-GFP TGF-b/SMAD3 reporter, GFP fluorescence, 18 h; TGF-beta stimulated, 500 pg/mL final | Potency, µM (doses to about 46.1 µM), actives largely listed as inhibitors | hit rate 1.2% among 410,000 | AID 588855, 2011; further: nearly all actives have a fitted effect of over 65% in size
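Inhibition of TGF-beta-driven CAGA-GFP reporter expression in HEPG2 cells is measured by cellular GFP fluorescence after 18 h stimulation with 500 pg/mL recombinant TGF-beta in 1% FBS medium at 37 degrees C.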
TDP1 inh: qHTS Assay for Inhibitors of Tyrosyl-DNA Phosphodiesterase (TDP1); recombinant TDP1, AlphaScreen DNA substrate cleavage; Potency, µM (top dose mostly 130 µM), most hits filed as inhibitors; hit rate 0.28% among 350,000; further: nearly all actives have a fitted effect of over 40% in size
Target sequence (Q9NUW8 whole entry, looked up): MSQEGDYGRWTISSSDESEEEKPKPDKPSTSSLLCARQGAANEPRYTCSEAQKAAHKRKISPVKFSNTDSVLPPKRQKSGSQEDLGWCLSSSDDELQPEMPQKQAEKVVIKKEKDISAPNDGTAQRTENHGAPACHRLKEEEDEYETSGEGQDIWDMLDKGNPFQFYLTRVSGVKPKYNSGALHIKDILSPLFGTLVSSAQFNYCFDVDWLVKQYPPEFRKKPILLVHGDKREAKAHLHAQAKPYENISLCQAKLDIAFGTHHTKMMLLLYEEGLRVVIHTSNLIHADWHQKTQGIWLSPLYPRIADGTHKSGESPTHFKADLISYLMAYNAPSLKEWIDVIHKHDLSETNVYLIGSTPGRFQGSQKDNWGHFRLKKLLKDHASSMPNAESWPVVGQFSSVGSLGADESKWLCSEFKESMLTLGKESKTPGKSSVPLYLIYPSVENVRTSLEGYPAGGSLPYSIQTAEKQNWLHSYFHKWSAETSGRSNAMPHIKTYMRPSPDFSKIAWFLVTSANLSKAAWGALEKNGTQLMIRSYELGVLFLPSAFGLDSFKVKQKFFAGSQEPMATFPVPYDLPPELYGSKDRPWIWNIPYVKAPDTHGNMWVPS
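Signal: AlphaScreen proximity between streptavidin donor and anti-FITC acceptor beads on intact substrate. Reaction: Tdp1 1 nM, substrate 15 nM final, 5 min RT after 15 min compound preincubation.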
IL1B secr inh: qHTS for Inhibitors of Inflammasome Signaling: IL-1-beta AlphaLISA Primary Screen. THP-1 LPS/ATP IL-1B secretion, AlphaLISA, 16 h; stronger effect = lower value. activity change, % at 57.5 µM. hit rate 4.7% among 360,000. AID 743279, 2014; in the data active means activity change below about -50%; inconclusive means mostly about -30% to -49%
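Secreted IL-1B measured by AlphaLISA bead assay after 16 h compound exposure of THP-1 cells; compounds (final up to 57.5 uM) added 1 h before LPS (250 ng/mL) and ATP (1.25 mM) stimulation; lower signal means less secretion.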
HepG2 tox: qHTS for Inhibitors of TGF-b: Cytotox Counterscreen; Potency, µM (doses to about 46.1 µM), most hits filed as cytotoxic; hit rate 0.76% among 410,000; HepG2 CAGA-GFP viability, ATP luminescence, 18 h
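HepG2 CAGA-GFP cells (1000/well, DMEM with 1% FBS) received compound, then TGF-beta at 500 pg/mL final, and were incubated 18 hours at 37 degrees C. Viability was read by CellTiter-Glo luminescence. Media-only wells were set as complete cell-killing and DMSO as no toxicity.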
Hits are given with their value; . = inactive; ? = inconclusive; / = no result given; ! = not active in a repeat; [ ] = another dose, or the depositor's remark. Sampled rows, rich in hits. Any-hit rate of the full collection: about 19%. Unless noted, the call rests on the fitted dose curve; in most records, active means well fitted curve in the direction sought with a large enough effect; inconclusive means small, poorly fitted or top-dose-only effect, or another doubt; inactive means no such curve, though single readings can be large; an effect the other way counts as inactive or inconclusive.

SMILES	TDP1 cell noCPT	TDP1 cell CPT	TGFb inhibitor	TDP1 inh	IL1B secr inh	HepG2 tox
CC(C(=O)NCc1cccc(Cl)c1)N1C(=O)c2ccccc2C1=O (configuration not stated)	.	.	.	.	.	.
S=C(NCCc1ccccc1)N/N=C/c1c(Cl)cccc1Cl	16µM	?	?	.	.	.
CCOC(=O)c1ccc(NC(=O)CCc2c(C)nc3c(c(C)nn3-c3ccccc3)c2C)cc1	10µM	16µM	.	.	/	.
Cc1ncc(NS(=O)(=O)c2ccc(N)cc2)nc1C	.	.	.	/	.	.
COc1ccc(C(=O)NC2CCN(C(=S)Nc3cc(C)ccc3C)CC2)cc1	.	.	.	.	.	.
COc1ccc(N2CCN(c3c(S(=O)(=O)c4ccccc4)cnc4ccc(OC)cc34)CC2)cc1	18µM	23µM	.	.	.	.
COc1ccccc1-c1nc2ccccc2nc1-c1ccccc1	?	18µM	.	.	.	.
O=C(Nc1ccc(F)c([N+](=O)[O-])c1)C(=O)c1c(O)[nH]c2ccccc12	13µM	18µM	.	.	.	.
CCN1CCN(Cc2ccc(NC(=O)c3cc(NC(=O)c4cnnc5ccccc45)cc(OC)c3)cc2C(F)(F)F)CC1	6.5µM	8.2µM	?	.	.	18µM!
COc1ccc(NC(=O)CO/N=C/C(=O)Nc2ccccc2C)c([N+](=O)[O-])c1	.	.	.	.	.	.
COCCOC(=O)C1=C(C)N=C2SCCC(=O)N2C1/C=C/c1ccccc1 (configuration not stated)	18µM	18µM	.	.	.	.
CCOc1ccc(CNC(=O)c2cccn2-c2nnc(N3CCCCC3)s2)cc1OC	16µM	26µM	.	.	/	.
COc1ccc(CN2CCN(Cc3c[nH]c4ccccc34)CC2CCO)cc1C (configuration not stated)	9.2µM	6.5µM	.	/	?	.
COc1ccc(OCCOC(=O)c2cc(S(=O)(=O)N3CCOCC3)c(Cl)cc2Cl)cc1	?	?	.	/	-94	.
COc1ccc(-n2ccn(Cc3ccccc3Cl)c(=O)c2=O)cc1OC	.	.	.	.	/	.
Cc1cc(=O)[nH]c2nnc(SCCC(C)C)n12	.	.	.	.	/	.
Cc1cc(C)n2nc(SCC(=O)N3CCC(C)CC3)nc2n1	.	.	.	.	.	.
CC(C)Oc1cccc(C(=O)C2CCCN(C(=O)CCc3cnn(C)c3)C2)c1 (configuration not stated)	?	16µM	.	.	.	.
CCOc1ccc(NC(=O)c2cnc3sc(N4CCOCC4)nn3c2=O)cc1	.	.	.	.	/	.
CN(c1ccccc1)S(=O)(=O)c1ccc(C(=O)N2CCc3ccccc3C2)cc1	?	?	?	.	.	.
COc1ccc(Cn2cc(CN3CC(N4CCCC4)CS3(=O)=O)nn2)cc1 (configuration not stated)	.	.	/	/	.	/
CCOc1ccc(CCNC(=O)CSCc2ccc(C)cc2)cc1OCC	?	?	.	.	.	.
COc1cc(NC(=O)CN2C(=O)COc3ccc(S(=O)(=O)NC4CCCC4)cc32)cc(OC)c1	.	.	.	.	/	.
COc1ccc(CCNC(=O)CN2CCN(c3cccc(Cl)c3)CC2)cc1OC	21µM	21µM	.	.	.	.
OCCCCCNc1ncnc2ccccc12	7.3µM	8.2µM	.	.	.	.
SMILES	TDP1 cell noCPT	TDP1 cell CPT	TGFb inhibitor	TDP1 inh	IL1B secr inh	HepG2 tox
Cc1cccc(N(Cc2ccccc2)C(=O)CSC(C)C(=O)Nc2cc(C)on2)c1 (configuration not stated)	18µM	?	.	.	.	.
CC(c1ccco1)N(C)c1ncnc2ccc(-c3ccc4c(c3)OCO4)cc12 (configuration not stated)	/	/	/	.	/	/
COc1cc(C23CCCN(CCC(C(C)(C)C)C2)C32OCCO2)cc(OC)c1OC (configuration not stated)	23µM	?	/	/	.	/
COC(=O)[C@H]1[C@@H]2C[C@@H]3c4[nH]c5ccccc5c4CCN3C[C@H]2CC[C@H]1O	.	.	/	.	/	/
CCCCCCCC1=CC2=CC(=O)C(C)(O)C(=O)C2=CN1CCCC (configuration not stated)	/	/	/	.[21 µM]	/	/
OCCC1CN(Cc2cn[nH]c2C2CCCCC2)CCN1C1CCCC1 (configuration not stated)	.	.	.	.	.	.
CCOC(=O)c1c(C)[nH]c(C)c1S(=O)(=O)N(C)CC(=O)Nc1ccc(CC)cc1	.	.	?	.	/	.
Cc1ccc(C)c(C(O)c2ncc(-c3ccc4ccccc4c3)[nH]2)c1 (configuration not stated)	?	18µM	.	/	.	.
O=C1c2ccccc2/C(=C\C#Cc2ccccn2)N1c1ccccc1	?	?	.	.	-100	.
O=C(/C=C/c1ccc(S(=O)(=O)N2CCOCC2)cc1)N1CCN(c2ccccc2)CC1	1.03µM	11.6µM	.	.	.	.
CC(C)CNc1ncnc2c1ncn2[C@H]1CN(CCc2ccccc2)C[C@@H](CO)O1	.	.	.	/	-71	.
CCc1ccc(CNc2ccc3c(c2)ncn3CC)cc1	?	?	.	/	-57	.
CCN(CC)c1ccc(/C=C/c2ccccn2)cc1	0.282µM	0.178µM	.	/	/	.
CCOC(=O)c1c(C)[nH]c(C)c1S(=O)(=O)N1CCC(C(=O)NCc2ccccc2Cl)CC1	.	.	.	.	/	.
O=C(NC(Cc1c[nH]c2ccccc12)C(=O)N/N=C/c1ccc(Cl)cc1)c1cccs1 (configuration not stated)	?	11.6µM	?	.	-65.7	.
CCCOC(=O)Nc1nc2ccccc2o1	?	?	.	.	.	.
O=C(Nc1nc2ccccc2s1)c1ccccc1[N+](=O)[O-]	.	.	.	.	.	.
COc1cc(OC)cc(C2=Nn3c(nnc3-c3ccccc3O)SC2)c1	/	/	/	.	/	/
COc1ccccc1NS(=O)(=O)c1cc(NC(=O)c2ccccc2F)ccc1N1CCOCC1	13µM	16µM	.	.	.	.
CC(C)C(=O)Nc1nnc(-c2ccccc2)o1	.	.	.	.	.	.
COc1ccc(N2CCN(S(=O)(=O)CCNC(=O)c3cc(=O)c4ccccc4o3)CC2)cc1	.	.	.	.	.	.
